About 83,000 compounds went through this panel and 20% of them were active in at least one assay; those are over-represented in the sample as a whole.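 Results are percent growth after 48 hours of single-concentration exposure. 100 means growth as in untreated cells, lower positive values show inhibition; negative values down to -100 show cell death.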 Active and inactive are the calls of the source. Rule for the calls: active = growth percent below 10; inactive = the rest.
How the values were obtained:
Test in all cases: NCI-60 one-dose screen, 48 h (100 = growth as untreated, 0 = no growth, -100 = all killed)
[1] = tested on: NCI-H23 lung; conditions: 10 µM unless noted
[2] = tested on: NCI-H460 lung; conditions: 10 µM unless noted
[3] = tested on: 786-0 renal; conditions: 10 µM unless noted
[4] = tested on: DU-145 prostate; conditions: 10 µM unless noted
[5] = tested on: MDA-MB-231 breast; conditions: 10 µM unless noted
[6] = tested on: SF-268 CNS; conditions: 10 µM unless noted
[7] = tested on: SF-539 CNS; conditions: 10 µM unless noted
[8] = tested on: UACC-257 melanoma; conditions: 10 µM unless noted
[9] = tested on: HCT-15 colon; conditions: 10 µM
[10] = tested on: PC-3 prostate; conditions: 10 µM unless noted
[11] = tested on: SK-MEL-5 melanoma; conditions: 10 µM unless noted
[12] = tested on: LOX IMVI melanoma; conditions: 10 µM unless noted
[13] = tested on: SK-MEL-28 melanoma; conditions: 10 µM unless noted
[14] = tested on: SN12C renal; conditions: 10 µM unless noted
[15] = tested on: NCI/ADR-RES ovarian; conditions: 10 µM unless noted
[16] = tested on: SW-620 colon; conditions: 10 µM unless noted
[17] = tested on: MCF7 breast; conditions: 10 µM unless noted
[18] = tested on: HCT-116 colon; conditions: 10 µM unless noted
[19] = tested on: KM12 colon; conditions: 10 µM unless noted
[20] = tested on: HCC-2998 colon; conditions: 10 µM unless noted

Measured: growth

CCC(CC)(c1ccccc1)C(OC(N)=O)c1ccccc1 (stereo unspecified)
inactive: [1] 79.9% | [2] 90.1% | [3] 82.9% | [4] 98.4% | [5] 94.7% | [6] 93.9% | [7] 103% | [8] 85.8% | [9] 80% | [10] 72.3% | [11] 89.5% | [12] 77.8% | [13] 85.4% | [14] 81.8% | [15] 79.9% | [16] 81% | [17] 81.9% | [18] 62.4% | [19] 83.8%

Nc1cccc(CC(=O)Nc2ccc(S(=O)(=O)F)cc2)c1
inactive: [1] 99.7% | [2] 102% | [3] 96.9% | [4] 110% | [5] 94.4% | [6] 107% | [7] 97.4% | [8] 103% | [9] 101% | [10] 82.2% | [11] 104% | [12] 98% | [13] 87.5% | [14] 100% | [16] 84.3% | [17] 86.7% | [18] 96.9% | [20] 43.9% | [19] 92.2%

N#Cc1ncc(/N=C/c2ccc(N(CCCl)CCCl)cc2)s1
inactive: [1] 58.2% | [2] 22.7% | [3] 29% | [4] 49.2% | [5] 94.5% | [6] 65.5% | [7] 40.7% | [8] 82.4% | [9] 50.6% | [10] 66.9% | [11] 88.4% | [12] 61.3% | [13] 102% | [14] 55.9% | [15] 70.8% | [16] 79.4% | [17] 48.7% | [18] 71.6% | [20] 96.8% | [19] 95.3%

CC1(C)N=C(N)N=C(N)N1c1ccc(CCCCc2ccc(Cl)cc2S(=O)(=O)F)c(Cl)c1
active: [2] 8.45%
inactive: [1] 25.6% | [3] 20.4% | [4] 22.5% | [5] 27.4% | [6] 25.2% | [7] 19.6% | [8] 10.1% | [9] 22.4% | [10] 21.3% | [11] 19.5% | [12] 13.3% | [13] 37.8% | [14] 23.4% | [15] 53.3% | [16] 11.9% | [17] 13.3% | [18] 14.9% | [20] 32% | [19] 15.7%

c1cnc2c(c1)ccc1ncccc12
inactive: [1] 121% | [2] 108% | [3] 105% | [4] 107% | [5] 108% | [6] 96.4% | [7] 106% | [8] 96.6% | [9] 110% | [11] 104% | [12] 106% | [13] 205% | [14] 95.3% | [15] 78.4% | [16] 144% | [17] 107% | [18] 89.8% | [20] 119% | [19] 107%

Nc1ccc(N)c2c1Oc1ccccc1O2
inactive: [1] 85.7% | [2] 117% | [3] 93.2% | [4] 94.3% | [5] 78.5% | [6] 105% | [7] 89.1% | [8] 102% | [9] 105% | [10] 88% | [11] 72.6% | [12] 90.3% | [13] 108% | [14] 86.1% | [15] 94.9% | [16] 102% | [17] 98% | [18] 95.7% | [20] 108% | [19] 97.3%

COc1ccc2c(c1)NC1=C(C(=O)OC1)C2c1cc(OC)c(OC)c(OC)c1 (stereo unspecified)
inactive: [1] 16.2% | [3] 18.8% | [6] 22.6% | [8] 62.4% | [9] 15.3% | [10] 20.6% | [12] 11.9% | [13] 66.2% | [14] 23.1% | [16] 17.9% | [20] 10.9%
active: [2] 4.55% | [4] -24.7% | [5] 6.08% | [7] -4.41% | [11] -49.1% | [15] -34.5% | [17] 9.07% | [18] 5.07% | [19] -4.06%

C#CC1(O)CCC2(C)C(CCC3C4CCC(=O)C4(C)CCC32)C1 (stereo unspecified)
inactive: [1] 97.3% | [2] 102% | [3] 97.4% | [4] 109% | [5] 101% | [6] 97.9% | [7] 97.2% | [8] 93.9% | [9] 97.5% | [10] 90.9% | [11] 96.2% | [12] 96.6% | [13] 105% | [14] 101% | [15] 96.4% | [16] 103% | [17] 104% | [18] 92.3% | [20] 106% | [19] 102%

CN=C(NN)NN
inactive: [1] 102% | [2] 111% | [3] 103% | [4] 111% | [5] 120% | [6] 103% | [7] 104% | [8] 109% | [9] 104% | [10] 93.3% | [11] 107% | [12] 98.1% | [13] 118% | [14] 113% | [16] 107% | [17] 99.3% | [18] 109% | [20] 103% | [19] 108%

COc1cc(C2CC(=O)Nc3nc(N)[se]c32)cc(OC)c1OC (stereo unspecified)
inactive: [1] 102% | [2] 25.1% | [3] 114% | [4] 101% | [5] 101% | [6] 101% | [7] 101% | [8] 99.6% | [9] 109% | [10] 71.2% | [11] 99% | [12] 105% | [13] 111% | [14] 64.6% | [15] 107% | [16] 109% | [17] 98.6% | [18] 74.9% | [20] 107% | [19] 56.7%

O=S(=O)(c1ccc(Cl)cc1)C(Cl)(Cl)Cl
inactive: [1] 40.6% | [2] 80.4% | [3] 51.8% | [4] 49.4% | [5] 42% | [6] 45.5% | [7] 33.8% | [8] 28.2% | [9] 39% | [10] 49.1% | [11] 42.5% | [12] 35.1% | [13] 38.5% | [14] 58.3% | [15] 29% | [16] 24.4% | [17] 23.8% | [18] 42.2% | [20] 18.3% | [19] 23.4%

COC(=O)C[Se]C(=O)c1ccccc1OC(C)=O
inactive: [1] 76.2% | [2] 76.5% | [3] 89.8% | [4] 61.8% | [5] 71.3% | [6] 72.3% | [7] 75.1% | [8] 59.7% | [9] 46.4% | [10] 77.7% | [11] 90.6% | [12] 59.6% | [13] 84.1% | [14] 93.2% | [15] 24.2% | [16] 97.8% | [17] 65.5% | [18] 10.9% | [20] 62.1% | [19] 22.1%

Nc1c(Br)cc([N+](=O)[O-])cc1[N+](=O)[O-]
inactive: [1] 98.4% | [2] 103% | [3] 105% | [4] 101% | [5] 105% | [6] 97.7% | [7] 110% | [8] 100% | [9] 114% | [10] 102% | [12] 103% | [13] 116% | [14] 104% | [15] 105% | [16] 103% | [17] 103% | [18] 108% | [20] 102% | [19] 105%

CC(C)(O)/C=C/C(=O)[C@](C)(O)[C@H]1[C@H](O)C[C@@]2(C)[C@@H]3CC=C4[C@@H](C=C(O)C(=O)C4(C)C)[C@]3(C)C(=O)C[C@]12C
inactive: [15] 12.2%
active: [1] -40.1% | [2] -20.8% | [3] -96.2% | [4] -40.2% | [5] -25% | [6] -27.5% | [7] -53.6% | [8] 0.414% | [9] -52% | [10] -58.8% | [11] -78.4% | [12] -59.6% | [14] 7% | [16] -20% | [17] 2.31% | [18] -53.5% | [20] -99% | [19] -60.9%

O=C(CCF)c1ccc(O)cc1
inactive: [1] 94% | [3] 103% | [4] 105% | [5] 113% | [7] 103% | [8] 98.2% | [9] 102% | [10] 98% | [11] 117% | [12] 95% | [13] 113% | [14] 100% | [15] 105% | [17] 101% | [18] 103% | [20] 108% | [19] 106%

Cc1ccc(N)cc1[As]=[As]c1cc(N)ccc1C (stereo unspecified)
inactive: [2] 60.4% | [15] 53.8% | [19] 65.7%
active: [1] -56.4% | [3] -89.3% | [4] -40.6% | [5] -92.6% | [6] -83.6% | [7] -94.5% | [8] -97.3% | [9] -68.5% | [10] -89.9% | [11] -87.2% | [12] -56.9% | [13] -94.2% | [14] -86.5% | [16] -57% | [17] -74.9% | [18] -79.4% | [20] -73.8%

CCCCCN(CCCCC)CC(O)c1ccc(C)c(Cl)c1 (stereo unspecified)
inactive: [1] 89.3% | [2] 101% | [3] 98.2% | [4] 118% | [5] 97.4% | [6] 106% | [7] 101% | [8] 95.4% | [9] 99.9% | [10] 91.8% | [11] 103% | [12] 96.3% | [13] 96.6% | [14] 101% | [15] 104% | [16] 103% | [17] 95.5% | [18] 82.1% | [20] 107% | [19] 105%
